Data reported in article PMC4336329 (PLoS ONE, 2015).
The campaign covered roughly 310,000 compounds. About 14,000 (4.5%) showed an effect of 50% or more. Effects have a minus sign here. The entries come from a sample that favours strong results as a whole.

biological target: human ether-à-go-go-related gene (hERG) potassium channel (human, UniProt Q12809); assay: primary screen, population patch clamp on CHO cells stably expressing hERG; higher = less effect of the substance
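Also: peak tail current of the secondary pulse compared with the same well before compound.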

Sequence of human ether-à-go-go-related gene (hERG) potassium channel (Q12809 whole entry, looked up): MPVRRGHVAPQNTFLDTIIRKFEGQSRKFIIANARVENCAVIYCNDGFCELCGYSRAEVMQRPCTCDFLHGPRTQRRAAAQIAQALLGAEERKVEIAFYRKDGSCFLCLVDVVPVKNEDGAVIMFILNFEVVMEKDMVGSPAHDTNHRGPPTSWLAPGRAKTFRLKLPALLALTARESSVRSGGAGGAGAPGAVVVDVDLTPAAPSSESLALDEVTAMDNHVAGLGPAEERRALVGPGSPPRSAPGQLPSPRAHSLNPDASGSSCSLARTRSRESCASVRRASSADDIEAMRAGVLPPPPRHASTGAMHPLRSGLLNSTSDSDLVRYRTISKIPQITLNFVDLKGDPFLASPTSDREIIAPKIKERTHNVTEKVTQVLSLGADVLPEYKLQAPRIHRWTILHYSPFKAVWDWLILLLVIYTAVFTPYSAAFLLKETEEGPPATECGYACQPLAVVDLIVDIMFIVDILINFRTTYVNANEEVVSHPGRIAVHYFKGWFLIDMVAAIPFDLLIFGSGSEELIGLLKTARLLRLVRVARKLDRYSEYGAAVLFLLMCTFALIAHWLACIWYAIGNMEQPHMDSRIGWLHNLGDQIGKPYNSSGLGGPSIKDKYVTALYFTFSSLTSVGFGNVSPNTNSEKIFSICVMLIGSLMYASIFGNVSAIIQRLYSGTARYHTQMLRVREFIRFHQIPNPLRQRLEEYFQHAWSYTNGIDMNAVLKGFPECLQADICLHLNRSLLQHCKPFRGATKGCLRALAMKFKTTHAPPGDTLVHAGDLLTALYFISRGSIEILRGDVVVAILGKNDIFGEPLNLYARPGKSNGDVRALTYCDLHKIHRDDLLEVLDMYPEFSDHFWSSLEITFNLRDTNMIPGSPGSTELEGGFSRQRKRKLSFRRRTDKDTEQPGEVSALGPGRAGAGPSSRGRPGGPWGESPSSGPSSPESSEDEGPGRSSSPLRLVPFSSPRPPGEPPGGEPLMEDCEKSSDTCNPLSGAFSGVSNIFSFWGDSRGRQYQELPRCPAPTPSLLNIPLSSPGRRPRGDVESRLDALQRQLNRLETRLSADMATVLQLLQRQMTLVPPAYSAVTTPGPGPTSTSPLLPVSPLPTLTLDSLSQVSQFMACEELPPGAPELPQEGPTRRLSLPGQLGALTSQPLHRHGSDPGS

Structure (SMILES)	hERG current change (%, negative = inhibition) at 10uM [%]
CCCC(Oc1ccc(Br)cc1)c1nc2c3cc(OC)c(OC)cc3nc(=S)n2[nH]1 (stereo not shown)	14.5
O=C(COc1ccccc1)N1CCN(S(=O)(=O)c2cccc([N+](=O)[O-])c2)CC1	-47.3
COc1ccc(S(=O)(=O)NCC2CCCN(C(=O)CCC(F)(F)F)C2)cc1 (stereo not shown)	2.06
O=C(Nc1ccnn1C1CCN(Cc2ccc(Cl)cc2)CC1)C1CCCC1	-63.6
Nn1c(SCC(=O)NC2CCCCC2)nnc1-c1ccccc1F	-3.17
CC[n+]1c(S(=O)(=O)[O-])ccc2ccc(C)cc21	6.26
CCOC(=O)c1ccc(NC2c3ccccc3C(=O)N2c2cccnc2)cc1 (stereo not shown)	-57
Cc1cc(C(=O)NC2CCN(Cc3ccccc3)CC2)n[nH]1	-19.8
COc1cccc(C2CCCN2Cc2nc(-c3cnccn3)no2)c1 (stereo not shown)	7.84
Cc1cccn2c(=O)c3cc(C(=O)NCc4ccco4)c(=N)n(C(C)C)c3nc12	-77.6
Cc1ccc(NC(=O)c2cc(S(=O)(=O)c3ccccc3)ccc2Cl)cc1	-15.4
O=C(CSc1cccc(C(F)(F)F)c1)Nc1cc(S(=O)(=O)N2CCCC2)ccc1Cl	-5.28
Cc1oc(-c2ccc(Cl)cc2)nc1CN1CCCC(C(=O)NCc2ccccn2)C1 (stereo not shown)	-67.8
Cc1c(C(=O)Nc2ccc3c(c2)OCCO3)oc2ccc(Br)cc12	0.46
CCN1CCN(c2ccc(NC(=O)c3ccco3)cc2Cl)CC1	-4.06
COc1ccc(OC)c2[nH]c(=O)c(CCNC(=O)c3ccc4c(c3)OCO4)cc12	-10.2
S=C(Nc1ccc(Br)cc1)N1CCN(C2CCCCC2)CC1	-17.3
CC(=O)N1CCc2cc(N=NC3=C(O)CCCC3=O)ccc21	9.61
CCn1c2ccccc2c2cc(CN3CCN(Cc4cc(OC)ccc4O)CC3)ccc21.O=C(O)C(=O)O	7.15
O=C1C=C(/C=C/c2ccccc2)C[C@@H](c2ccc(F)cc2)C1	-59.7
Brc1ccc(CN2CCN(c3ccccc3)CC2)o1	13.8
CC(/C=N/NC(=O)c1ccc(Br)cc1)=C\c1ccccc1	-3.38

Structure (SMILES)	hERG current change (%, negative = inhibition) at 10uM [%]
O=C(NC1CCN(Cc2ccccc2)CC1)c1cccc(S(=O)(=O)Nc2ccc(F)cc2)c1	-63.8
O=C(CN1CCN(C(=O)c2cncn2-c2ccc(F)cc2)CC1)Nc1ccccc1C(F)(F)F	-70
CS/C(N)=N/S(=O)(=O)c1ccc(NC(C)=O)cc1	17.6
COc1ccc(OCC(=O)Nc2ccccc2OC(F)F)cc1	-22.2
CN1CCN(C(=S)SCC(=O)Nc2ccc(Cl)cc2C(=O)c2ccccc2)CC1	-29.8
Cc1ccc(S(=O)(=O)Nc2cccc(C(=O)NCC(c3ccccc3)N(C)C)c2)cc1F (stereo not shown)	-45.8
CN(C)CCCNCCNC(=O)/C=N\O.Cl	-65.4
Cc1ccc(S(=O)(=O)CCC(=O)Nc2ccc3nc(C)sc3c2)cc1	3.75
Cc1ccc(CN2CCN(C/C=C/c3ccc(F)cc3)CC2CCO)o1 (stereo not shown)	-54.5
Cc1ccnn1CC(=O)N/N=C/c1ccc2c(c1)OCO2	-7.72
CCOC(=O)c1ccc(NC(=O)C2CC2)cc1	-18.4
CCOC(=O)c1c(NC(=S)Nc2ccccc2)sc2c1CCN(CC)C2	-81.5
O=C(NCc1ccncc1)c1cn(-c2ccccc2)nc1-c1cccnc1	-62
O=C(N/N=C/c1cn[nH]c1-c1ccc(F)cc1)c1ccncc1	6.55
Cc1sc(-c2c(C#N)c(N)nc3c2CCCCCC3)cc1[N+](=O)[O-]	-4.1
O=C(COc1ccc(Cl)cc1)NCc1n[nH]c(=O)c2ccccc12	-13
Cc1cc(/C=C(/C#N)c2nc3ccccc3[nH]2)c(C)n1-c1ccccc1C(=O)O	15.8
COc1ccc(C2=NS(=O)(=O)N(C)C(C(=O)NCc3ccccn3)=C2)cc1OC	-4.15
Cc1ccc(C2CC(=O)N(c3ccc(F)cc3)C3=C2C(=O)CCC3)cc1 (stereo not shown)	0.885
COc1ccc(OC(=O)c2cccc([N+](=O)[O-])c2)c(C(=O)/C=C/c2cccs2)c1	3.99
CC(=O)c1ccc(NC(=O)C(C)Sc2nnc(C3CCCCC3)o2)cc1 (stereo not shown)	-4.84
